Structures are written as SMILES. Compounds without any hit were thinned out: in the full panel of roughly 79,000, 15% have a hit. Values without a mark were called inactive. The source made the active and inactive calls. No stated cut-off is given here; in the data, active means growth inhibition above about 70%; inactive means the rest.

Assay [1] in a line: NCI Yeast Anticancer Drug Screen. Data for the rad50 strain (AID 155).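 Further: 0% = growth of vehicle-only cultures of the same strain.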 Particulars: S. cerevisiae rad50 strain growth inhibition, active compounds read high. A digest of the protocol: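 Relative growth inhibition (compound vs vehicle) was measured in yeast with a defined repair-gene alteration.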
Assay [2] in a line: NCI Yeast Anticancer Drug Screen. Data for the mec2-1 strain (AID 157). Particulars: S. cerevisiae mec2-1 strain, active compounds read high. A digest of the protocol: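 Compounds were applied to mec2-1 yeast cells. Their growth was then compared with that of vehicle-treated cultures to give growth inhibition.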
A short description of assay [3]: NCI Yeast Anticancer Drug Screen. Data for the sgs1 mgt1 strain (AID 161).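 Further: 0% = growth of cultures given vehicle only.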 As to conditions: S. cerevisiae sgs1 mgt1 strain, active compounds read high. In outline:
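Compounds are added to genetically altered yeast, and growth is compared with cultures given vehicle alone to give percent inhibition.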

Assay [4] can be described thus: NCI Yeast Anticancer Drug Screen. Data for the cln2 rad14 strain (AID 165).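 Further: 0% = growth equal to vehicle treated cultures.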 As to conditions: S. cerevisiae cln2 rad14 strain, active compounds read high. A digest of the protocol:
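Strain: cln2 rad14 yeast, altered in cell cycle control and DNA damage repair. Read-out: growth inhibition vs vehicle.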

A short description of assay [5]: NCI Yeast Anticancer Drug Screen. Data for the bub3 strain (AID 167). As to conditions: S. cerevisiae bub3 mutant strain, active compounds read high. In outline:
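Screening used yeast with an engineered genetic alteration affecting cell cycle control. Compound-exposed cultures were compared with vehicle cultures, and reduced growth was taken as inhibition.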

Assay [6] can be described thus: NCI Yeast Anticancer Drug Screen. Data for the mlh1 rad18 strain (AID 175). Particulars: S. cerevisiae mlh1 rad18 strain growth inhibition, active compounds read high. A digest of the protocol:
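A repair-deficient yeast strain is exposed to test compound, and growth is scored relative to vehicle-treated controls.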

[7] abbreviates: at 5.0 µM (retest, dose inferred, filed as 0.5).
Setting [8] is: at 50.0 µM (retest, dose inferred, filed as 5.0).

As to `O=C(Nc1ccc(F)c(Cl)c1)Oc1ccc(Br)cc1Br`, the growth inhibition in assay [1] (setting [7]) was 10%; in assay [1] (setting [8]), 52%; in assay [1] (at 50.0 µM) it was 38.1%; in assay [2] (setting [7]), 5%; in assay [2] (setting [8]) it was 50%; in assay [2] (at 50.0 µM) it was 56.8%. Moreover, the growth inhibition in assay [3] (setting [7]) was -2%; in assay [3] (setting [8]), 66%; in assay [3] (at 50.0 µM), 65.8%; in assay [4] (setting [7]), -5%; in assay [4] (setting [8]) it was 6%; in assay [4] (at 50.0 µM) it was 11.3%. Moreover, the growth inhibition in assay [5] (setting [7]) is -2%; in assay [5] (setting [8]), 11%; in assay [5] (at 50.0 µM), 15.5%; in assay [6] (setting [7]), -3%; in assay [6] (setting [8]), 80% (active); in assay [6] (at 50.0 µM) it was 89.5% (active).

For `O=[N+]([O-])c1ncn(C2OC(CO)C(O)C2O)c1S` (configuration not stated), the growth inhibition in assay [1] (setting [7]) was -5%; in assay [1] (setting [8]), -3%; in assay [1] (at 50.0 µM), -2.85%; in assay [2] (setting [7]), 2%; in assay [2] (setting [8]), -8%; in assay [2] (at 50.0 µM), 24.6%. Further, the growth inhibition in assay [3] (setting [7]) is -1%; in assay [3] (setting [8]) it was -3%; in assay [3] (at 50.0 µM), 14.6%; in assay [4] (setting [7]), -3%; in assay [4] (setting [8]), -5%; in assay [4] (at 50.0 µM) it was 66.1%. Also, the growth inhibition in assay [5] (setting [7]) is -12%; in assay [5] (setting [8]), -14%; in assay [5] (at 50.0 µM) it was 1.15%; in assay [6] (setting [7]), -6%; in assay [6] (setting [8]) it was -8%; in assay [6] (at 50.0 µM), 8.05%.

In the case of `Cc1ccc2ccc(C(Nc3ccccc3)c3ccncc3)c(O)c2n1` (configuration not stated), the growth inhibition in assay [1] (setting [7]) was -6%; in assay [1] (setting [8]), 92% (active); in assay [1] (at 50.0 µM), 90.8% (active); in assay [2] (setting [7]) it was -2%; in assay [2] (setting [8]) it was 95% (active); in assay [2] (at 50.0 µM), 82.8% (active). The growth inhibition in assay [3] (setting [7]) is 4%; in assay [3] (setting [8]), 87% (active); in assay [3] (at 50.0 µM) it was 43.5%; in assay [4] (setting [7]), -6%; in assay [4] (setting [8]) it was 81% (active); in assay [4] (at 50.0 µM) it was 49.3%. Moreover, the growth inhibition in assay [5] (setting [7]) was -7%; in assay [5] (setting [8]), 92% (active); in assay [5] (at 50.0 µM), 81.1% (active); in assay [6] (setting [7]) it was -5%; in assay [6] (setting [8]), 92% (active); in assay [6] (at 50.0 µM), 89% (active).

Take `CC(=O)OC(OC(C)=O)c1ccc2ccc3cccc4ccc1c2c34`: the growth inhibition in assay [1] (setting [7]) is 16%; in assay [1] (setting [8]), 89% (active); in assay [1] (at 50.0 µM) it was 63.4%; in assay [2] (setting [7]) it was -1%; in assay [2] (setting [8]), 78% (active); in assay [2] (at 50.0 µM), 45.8%. Besides, the growth inhibition in assay [3] (setting [7]) is -16%; in assay [3] (setting [8]), 84% (active); in assay [3] (at 50.0 µM), 61%; in assay [4] (setting [7]), 3%; in assay [4] (setting [8]), 78% (active); in assay [4] (at 50.0 µM), 45.2%. For the same compound, the growth inhibition is -17% in assay [5] (setting [7]); 85% (active) in assay [5] (setting [8]); 69% in assay [5] (at 50.0 µM); -3% in assay [6] (setting [7]); 89% (active) in assay [6] (setting [8]); 71.7% (active) in assay [6] (at 50.0 µM).

Turning to `C1=Cc2ccccc2/C1=C/c1ccccc1`, the growth inhibition was -1% in assay [1] (setting [7]); 93% (active) in assay [1] (setting [8]); 86.3% (active) in assay [1] (at 50.0 µM); -32% in assay [2] (setting [7]); 89% (active) in assay [2] (setting [8]); 60.6% in assay [2] (at 50.0 µM). For the same compound, the growth inhibition in assay [3] (setting [7]) was 1%; in assay [3] (setting [8]), 97% (active); in assay [3] (at 50.0 µM) it was 88% (active); in assay [4] (setting [7]), -7%; in assay [4] (setting [8]) it was 56%; in assay [4] (at 50.0 µM), 61.8%. Also, the growth inhibition in assay [5] (setting [7]) was -4%; in assay [5] (setting [8]), 95% (active); in assay [5] (at 50.0 µM), 96.7% (active); in assay [6] (setting [7]), 0%; in assay [6] (setting [8]) it was 97% (active); in assay [6] (at 50.0 µM), 91.2% (active).

With `CN=C(N)NN=C(c1ccc(Cl)cc1)c1ccc(Cl)cc1`, the growth inhibition in assay [1] (setting [7]) was 32%; in assay [1] (setting [8]), 99% (active); in assay [1] (at 50.0 µM) it was 87.8% (active); in assay [2] (setting [7]), 30%; in assay [2] (setting [8]) it was 99% (active); in assay [2] (at 50.0 µM) it was 91.2% (active). Besides, the growth inhibition was 51% in assay [3] (setting [7]); 99% (active) in assay [3] (setting [8]); 87.5% (active) in assay [3] (at 50.0 µM); 48% in assay [4] (setting [7]); 98% (active) in assay [4] (setting [8]); 85% (active) in assay [4] (at 50.0 µM). Moreover, the growth inhibition in assay [5] (setting [7]) is 52%; in assay [5] (setting [8]), 99% (active); in assay [5] (at 50.0 µM) it was 83.2% (active); in assay [6] (setting [7]) it was 25%; in assay [6] (setting [8]), 98% (active); in assay [6] (at 50.0 µM), 92.4% (active).

As for `CC1CC(C)CC(C(O)(C(=O)O)C2CC(C)CC(C)C2)C1` (configuration not stated), the growth inhibition in assay [1] (setting [7]) is 23%; in assay [1] (setting [8]), 99% (active); in assay [1] (at 50.0 µM), 99.2% (active); in assay [2] (setting [7]) it was 18%; in assay [2] (setting [8]), 99% (active); in assay [2] (at 50.0 µM), 97% (active). The growth inhibition in assay [3] (setting [7]) is 10%; in assay [3] (setting [8]) it was 99% (active); in assay [3] (at 50.0 µM), 99.5% (active); in assay [4] (setting [7]), 82% (active); in assay [4] (setting [8]), 100% (active); in assay [4] (at 50.0 µM), 78.5% (active). In addition, the growth inhibition was 29% in assay [5] (setting [7]); -34% in assay [5] (setting [8]); 94% (active) in assay [5] (at 50.0 µM); 18% in assay [6] (setting [7]); 99% (active) in assay [6] (setting [8]); 99.5% (active) in assay [6] (at 50.0 µM).

For the compound `C=C1C(=O)[C@@]23CC[C@H]4[C@@](C)(CCC[C@@]4(C)C(=O)OC)[C@@H]2CC[C@]1(O)C3`, the growth inhibition in assay [1] (setting [7]) was 83% (active); in assay [1] (setting [8]), 99% (active); in assay [1] (at 50.0 µM), 92.2% (active); in assay [2] (setting [7]), 92% (active); in assay [2] (setting [8]), 99% (active); in assay [2] (at 50.0 µM), 94.4% (active). For the same compound, the growth inhibition was 83% (active) in assay [3] (setting [7]); 99% (active) in assay [3] (setting [8]); 94% (active) in assay [3] (at 50.0 µM); 54% in assay [4] (setting [7]); 99% (active) in assay [4] (setting [8]); 92.2% (active) in assay [4] (at 50.0 µM). Moreover, the growth inhibition was 94% (active) in assay [5] (setting [7]); 99% (active) in assay [5] (setting [8]); 93.7% (active) in assay [5] (at 50.0 µM); 92% (active) in assay [6] (setting [7]); 99% (active) in assay [6] (setting [8]); 90.8% (active) in assay [6] (at 50.0 µM).

For `O=C(c1ccc(O)c(Br)c1)c1cc(Br)ccc1O`, the growth inhibition is 66% in assay [1] (setting [7]); 98% (active) in assay [1] (setting [8]); 95.7% (active) in assay [1] (at 50.0 µM); 77% (active) in assay [2] (setting [7]); 98% (active) in assay [2] (setting [8]); 96.9% (active) in assay [2] (at 50.0 µM). Moreover, the growth inhibition in assay [3] (setting [7]) is 73% (active); in assay [3] (setting [8]), 98% (active); in assay [3] (at 50.0 µM), 97.8% (active); in assay [4] (setting [7]), 86% (active); in assay [4] (setting [8]), 99% (active); in assay [4] (at 50.0 µM) it was 95.3% (active). In addition, the growth inhibition in assay [5] (setting [7]) is 85% (active); in assay [5] (setting [8]), 97% (active); in assay [5] (at 50.0 µM), 96% (active); in assay [6] (setting [7]), 78% (active); in assay [6] (setting [8]), 98% (active); in assay [6] (at 50.0 µM), 95.9% (active).

The values above are taken from PubChem BioAssay (NCI).
